# The supplement of paper PMC12494721
# Where a name gives a salt, the structure may show the parent alone.
# Columns and labels:
# Conditions in all cases: incubation time: 27 h, anaerobic, 37 °C;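 for the amine columns active = adjusted P below 0.05 in both replicates with a change the same way and a mean fold change under 0.8 or over 1.25; inactive = the rest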
# [1] = tested on: Clostridium sporogenes DSM 1664; experiment: growth (OD595) fold change vs plate DMSO controls (fold change (ratio)); higher = more growth
# Summary of the method: (§1)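 Growth is calculated as fold change against the median of the DMSO control wells on each plate. Readings at 595 nm from anaerobic mGAM cultures (96-well, 27 h, 37 °C) were blank-subtracted, background-corrected with 20 µM compound solutions in water, and converted to OD by a calibration factor of 5. Fold changes above 1.5 were recorded as NA, and results are means of 2 biological replicates.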
# [2] = tested on: Escherichia coli IAI1; experiment: as above
# Summary of the method: as §1
# [3] = tested on: Klebsiella aerogenes DSM 30053; experiment: as above
# Summary of the method: as §1
# [4] = tested on: Ruminococcus gnavus DSM 108212; experiment: as above
# Summary of the method: as §1
# [5] = tested on: Klebsiella aerogenes DSM 30053; experiment: fold change of Histamine concentration vs plate DMSO controls (fold change (ratio)); higher = more amine produced, active = hit call of the paper (significant change in both replicates, either direction)
# Summary of the method: (§2)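 Amines were quantified by LC–triple-quadrupole MS in dynamic MRM mode against external calibration curves, with drift correction within each batch. The samples were whole anaerobic mGAM cultures of four gut bacterial strains, grown for 27 h at 37 °C in 80 µL wells and extracted with cold acetonitrile/methanol with 0.1% formic acid, then centrifuged. Values are reported as fold change over DMSO controls on the same plate. The mean of 2 biological replicates is given.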
# [6] = tested on: Clostridium sporogenes DSM 1664; experiment: fold change of Tryptamine concentration vs plate DMSO controls (fold change (ratio)); higher = more amine produced, active = hit call of the paper (significant change in both replicates, either direction)
# Summary of the method: as §2
# [7] = tested on: Ruminococcus gnavus DSM 108212; experiment: as above
# Summary of the method: as §2
# [8] = tested on: Escherichia coli IAI1; experiment: fold change of Putrescine concentration vs plate DMSO controls (fold change (ratio)); higher = more amine produced, active = hit call of the paper (significant change in both replicates, either direction)
# Summary of the method: as §2
# [9] = tested on: Klebsiella aerogenes DSM 30053; experiment: as above
# Summary of the method: as §2
# [10] = tested on: Escherichia coli IAI1; experiment: fold change of Cadaverine concentration vs plate DMSO controls (fold change (ratio)); higher = more amine produced, active = hit call of the paper (significant change in both replicates, either direction)
# Summary of the method: as §2
# [11] = tested on: Klebsiella aerogenes DSM 30053; experiment: as above
# Summary of the method: as §2
# [12] = tested on: Ruminococcus gnavus DSM 108212; experiment: fold change of 2-Phenylethylamine concentration vs plate DMSO controls (fold change (ratio)); higher = more amine produced, active = hit call of the paper (significant change in both replicates, either direction)
# Summary of the method: as §2
Compound,growth [1],growth [2],growth [3],growth [4],fold change of Histamine concentration [5],fold change of Tryptamine concentration [6],fold change of Tryptamine concentration [7],fold change of Putrescine concentration [8],fold change of Putrescine concentration [9],fold change of Cadaverine concentration [10],fold change of Cadaverine concentration [11],fold change of 2-Phenylethylamine concentration [12]
CCCN(CCC)S(=O)(=O)c1ccc(C(=O)O)cc1 [Probenecid] (20 µM),1.04,1.02,1.17,1.09,0.92 (inactive),0.999 (inactive),1 (inactive),0.984 (inactive),1 (inactive),1.04 (inactive),1.02 (inactive),1.02 (inactive)
O=C(O)Cc1csc(-c2ccc(Cl)cc2)n1 [Fenclozic acid] (20 µM),1.01,0.949,0.979,1.1,1.05 (inactive),1 (inactive),1.05 (inactive),1.01 (inactive),0.985 (inactive),0.986 (inactive),0.977 (inactive),1.1 (inactive)
O=C(CCCN1CCC(O)(c2ccc(Cl)cc2)CC1)c1ccc(F)cc1 [Haloperidol] (20 µM),0.929,0.6,0.574,0.802,1.06 (inactive),1.05 (inactive),0.96 (inactive),1.03 (inactive),1 (inactive),0.864 (inactive),0.992 (inactive),0.965 (inactive)
C=CC(N)CCC(=O)O (centres undefined) [Vigabatrin hydrochloride] (20 µM),1.11,1.06,1.17,0.977,0.856 (inactive),0.993 (inactive),1.02 (inactive),1.02 (inactive),1.01 (inactive),0.978 (inactive),1.03 (inactive),1 (inactive)
O=C1NCN(c2ccccc2)C12CCN(CCCC(c1ccc(F)cc1)c1ccc(F)cc1)CC2 [Fluspirilene] (20 µM),0.921,0.951,1.01,1.01,0.981 (inactive),0.959 (inactive),0.814 (inactive),0.996 (inactive),0.994 (inactive),1.02 (inactive),0.995 (inactive),0.884 (inactive)
O=C(c1ccc(OCCN2CCCCC2)cc1)c1c(-c2ccc(O)cc2)sc2cc(O)ccc12 [Raloxifene hydrochloride] (20 µM),1.19,1.08,1.04,1.2,0.986 (inactive),0.932 (inactive),0.941 (inactive),0.976 (inactive),1.03 (inactive),1.01 (inactive),1.01 (inactive),0.917 (inactive)
CCC1=C(C)CN(C(=O)NCCc2ccc(S(=O)(=O)NC(=O)N[C@H]3CC[C@H](C)CC3)cc2)C1=O [Glimepiride] (20 µM),1.02,1.03,1.02,0.969,0.985 (inactive),0.934 (inactive),0.995 (inactive),0.976 (inactive),0.997 (inactive),1.04 (inactive),0.993 (inactive),1.02 (inactive)
CC(C)(C)C(O)/C=C/c1ccc2c(c1)OCO2 (centres undefined) [Stiripentol] (20 µM),1.04,1.03,1,0.89,1.03 (inactive),0.927 (inactive),1.04 (inactive),1.01 (inactive),1.01 (inactive),1.03 (inactive),0.985 (inactive),0.981 (inactive)
CO[C@@H]1[C@@H](O[C@@H]2O[C@H](C)[C@@H](O[C@H]3C[C@@](C)(O)[C@@H](O)[C@H](C)O3)[C@H](N(C)C)[C@H]2O)[C@@H](CC=O)C[C@@H](C)[C@@H](O[C@H]2CC[C@H](N(C)C)[C@@H](C)O2)/C=C/C=C/C[C@@H](C)OC(=O)C[C@H]1OC(C)=O [Acetyl spiramycin] (20 µM),0.00073,1.03,0.958,0.154,0.621 (active),0.0194 (active),0.153 (active),0.875 (inactive),1.03 (inactive),0.989 (inactive),1.03 (inactive),0.156 (active)
CC[C@H](C)C(=O)O[C@H]1C[C@@H](C)C=C2C=C[C@H](C)[C@H](CC[C@@H]3C[C@@H](O)CC(=O)O3)[C@H]21 [Lovastatin] (20 µM),1.13,1,0.995,1.16,1.05 (inactive),0.945 (inactive),0.995 (inactive),0.975 (inactive),1.02 (inactive),1.01 (inactive),0.999 (inactive),0.984 (inactive)
CN1CCCCC1CCN1c2ccccc2Sc2ccc([S+](C)[O-])cc21 (centres undefined) [Mesoridazine besylate] (20 µM),1.12,0.991,0.974,0.756,1.1 (inactive),0.992 (inactive),1.02 (inactive),1 (inactive),1.02 (inactive),1.01 (inactive),0.978 (inactive),0.987 (inactive)
Nc1nc(N)c2nc(-c3ccccc3)c(N)nc2n1 [Triamterene] (20 µM),1.09,0.967,0.969,1.25,1.05 (inactive),0.928 (inactive),0.966 (inactive),0.8 (inactive),1.01 (inactive),1.04 (inactive),0.988 (inactive),0.907 (inactive)
